Several values for one entry are separate records, joined by “and”; a condition that tells them apart may be missing. Identical values can stand only once. In all, about 5,500 compounds went through this assay and about 2,000 (36%) were called active. About 18% were inconclusive and are not listed. Cut-off read from the data, not from the text of the source: active = normalized growth mostly below about 0.91 (no sharp cut-off); inconclusive = no clear call, values can overlap the other calls; inactive = mostly above about 0.92. The list shows a part of the results.
Test: chemical genetic growth profiling, strain panel (AID 1159580);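 note: tested at 20 µM; growth read once vehicle control cultures reached saturation at 30 °C; 1 = growth at the plate median or of vehicle wells; lower values mean less growth of the strain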
Conditions: S. cerevisiae deletion strains, growth OD

Measured: normalized growth

CC1=CC(=O)C(C(C)C)=CC1=O
active: locus YAL013W, strain DEP1, stronger effect = lower value 0.784 | locus YAL026C, strain drs2, stronger effect = lower value 0.711 | locus YAL030W, strain snc1, stronger effect = lower value 0.914 | locus YBR009C, strain hhf1, stronger effect = lower value 0.488 | locus YBR021W, strain FUR4, stronger effect = lower value 0.827 | locus YCL011C, strain gbp2, stronger effect = lower value 0.375 | locus YCR088W, strain abp1, stronger effect = lower value 0.777 | locus YDL192W, strain arf1, stronger effect = lower value 0.776 | locus YDR101C, strain arx1, stronger effect = lower value 0.87 | locus YDR137W, strain rgp1, stronger effect = lower value 0.665 | locus YDR159W, strain sac3, stronger effect = lower value 0.773 | locus YDR318W, strain mcm21, stronger effect = lower value 0.878 | locus YDR388W, stronger effect = lower value 0.925 | locus YDR392W, strain spt3, stronger effect = lower value 0.455 | locus YDR502C, strain sam2, stronger effect = lower value 0.857 | locus YEL003W, strain gim4, stronger effect = lower value 0.416 | locus YER155C, strain BEM2 (second series), stronger effect = lower value 0.425 | locus YER155C, strain BEM2, stronger effect = lower value 0.871 | locus YER167W, strain BCK2, stronger effect = lower value 0.897 | locus YGL086W, strain mad1, stronger effect = lower value 0.846 | locus YGL227W, strain vid30, stronger effect = lower value 0.217 | locus YGL248W, strain PDE1, stronger effect = lower value 0.849 | locus YGR078C, strain PAC10, stronger effect = lower value 0.547 | locus YGR135W, strain pre9, stronger effect = lower value 0.826 | locus YGR252W, strain gcn5, stronger effect = lower value 0.746 | locus YHR129C, strain ARP1, stronger effect = lower value 0.864 | locus YHR142W, strain chs7, stronger effect = lower value 0.775 | locus YHR200W, strain rpn10, stronger effect = lower value 0.911 | locus YIL066C, strain RNR3, stronger effect = lower value 0.828 | locus YIL125W, strain kgd1, stronger effect = lower value 0.926 | locus YIR030C, strain dcg1, stronger effect = lower value 0.9 | locus YJL129C, strain trk1, stronger effect = lower value 0.65 | locus YJL164C, strain tpk1, stronger effect = lower value 0.785 | locus YJL166W, strain qcr8, stronger effect = lower value 0.415 | locus YJR043C, strain POL32, stronger effect = lower value 0.79
0.468 (active) and 0.942 (inactive): locus YJL095W, strain BCK1, stronger effect = lower value
0.556 (active) and 0.951 (inactive): locus YHR030C, strain SLT2, stronger effect = lower value
inactive: locus YAL021C, strain ccr4, stronger effect = lower value 0.91 | locus YBL061C, strain skt5, stronger effect = lower value 0.992 | locus YBR023C, strain chs3, stronger effect = lower value 0.997 | locus YBR171W, strain sec66, stronger effect = lower value 0.996 | locus YBR229C, strain ROT2, stronger effect = lower value 0.984 | locus YBR231C, strain swc5, stronger effect = lower value 0.956 | locus YBR279W, strain paf1, stronger effect = lower value 0.98 | locus YCL016C, strain dcc1, stronger effect = lower value 0.984 | locus YCL029C, strain bik1, stronger effect = lower value 0.926 | locus YCL061C, strain MRC1, stronger effect = lower value 0.966 | locus YCL069W, strain vba3, stronger effect = lower value 0.993 | locus YDL005C, strain med2, stronger effect = lower value 0.974 | locus YDL035C, strain GPR1, stronger effect = lower value 0.859 | locus YDL040C, strain nat1, stronger effect = lower value 0.996 | locus YDL074C, strain BRE1, stronger effect = lower value 0.797 | locus YDL101C, strain DUN1, stronger effect = lower value 0.954 | locus YDL185W, strain tfp1, stronger effect = lower value 0.935 | locus YDR001C, strain nth1, stronger effect = lower value 1 | locus YDR069C, strain doa4, stronger effect = lower value 0.988 | locus YDR162C, strain NBP2, stronger effect = lower value 0.858 | locus YDR195W, strain ref2 1.03 | locus YDR297W, strain sur2, stronger effect = lower value 0.989 | locus YDR335W, strain msn5, stronger effect = lower value 0.998 | locus YEL037C, strain rad23, stronger effect = lower value 0.996 | locus YEL061C, strain CIN8 (second series), stronger effect = lower value 0.917 | locus YER015W, strain faa2, stronger effect = lower value 0.989 | locus YER016W, strain bim1, stronger effect = lower value 1.01 | locus YER110C, stronger effect = lower value 0.922 | locus YER111C, strain swi4, stronger effect = lower value 0.994 | locus YFR010W, strain ubp6, stronger effect = lower value 0.93 | locus YGL078C, strain dbp3, stronger effect = lower value 0.932 | locus YGL167C, strain pmr1, stronger effect = lower value 0.996 | locus YGL173C, strain kem1, stronger effect = lower value 0.947 | locus YGL240W, strain doc1, stronger effect = lower value 0.938 | locus YGL253W, strain hxk2, stronger effect = lower value 0.956 | locus YHR013C, strain ard1, stronger effect = lower value 0.995 | locus YHR027C, strain rpn1, stronger effect = lower value 0.996 | locus YHR079C, strain IRE1 (second series), stronger effect = lower value 0.935 | locus YHR079C, strain IRE1, stronger effect = lower value 0.941 | locus YHR094C, strain hxt1, stronger effect = lower value 0.949 | locus YIL073C, strain SPO22, stronger effect = lower value 0.765 | locus YJL092W, strain hpr5, stronger effect = lower value 0.989 | locus YJL095W, strain BCK1 (second series), stronger effect = lower value 0.928 | locus YJL115W, strain asf1, stronger effect = lower value 0.981 | locus YJL134W, strain LCB3, stronger effect = lower value 0.982 | locus YJL154C, strain vps35, stronger effect = lower value 0.989 | locus YJL168C, strain set2, stronger effect = lower value 0.942 | locus YJL187C, strain SWE1 (second series), stronger effect = lower value 0.931 | locus YJL187C, strain SWE1, stronger effect = lower value 0.974

Source: PubChem BioAssay AID1159580 (chemical genetic matrix, 2015)
